Screening data: PubChem BioAssay, National Center for Advancing Translational Sciences (NCATS)
Hits are enriched below; roughly 2.4% of the tested compounds scored in any of these assays.
D2 PAM-1: D2 dopamine receptor (human) potentiation; P14416; HEK293 T-REx D2, calcium flux, EC20 dopamine potentiation; potentiation, % at 10 µM; actives 0.34% (n = 340,000); AID 485347;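 active = potentiation over 3 SD above the plate norm, cut at about 30% in these data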
Target sequence (P14416 whole entry, looked up): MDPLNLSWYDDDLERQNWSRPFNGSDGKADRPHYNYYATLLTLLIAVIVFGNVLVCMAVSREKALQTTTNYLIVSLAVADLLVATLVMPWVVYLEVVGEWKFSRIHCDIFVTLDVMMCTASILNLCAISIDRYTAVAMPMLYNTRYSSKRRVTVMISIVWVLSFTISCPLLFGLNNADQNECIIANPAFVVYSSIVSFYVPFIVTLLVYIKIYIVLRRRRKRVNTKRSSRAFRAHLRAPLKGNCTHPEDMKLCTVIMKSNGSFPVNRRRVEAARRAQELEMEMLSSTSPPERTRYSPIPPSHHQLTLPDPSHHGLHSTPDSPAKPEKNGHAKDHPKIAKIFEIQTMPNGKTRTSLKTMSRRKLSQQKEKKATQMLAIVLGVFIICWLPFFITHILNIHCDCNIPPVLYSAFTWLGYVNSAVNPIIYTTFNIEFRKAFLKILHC
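Primary screen. Calcium kinetics in induced HEK293 T-REx D2 cells: compound pre-addition 180 s, EC20 dopamine, 180 s more.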
D2 ag-1: human D2 receptor agonism in beta-arrestin assay; activation, % (no concentration beside the values); actives 0.084% (n = 360,000); DiscoveRx PathHunter D2 beta-arrestin, luminescence, 90 min; 100% = 57 uM dopamine signal; P14416; in the data active = activation above about 40%; inconclusive = between about 15% and that limit
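Agonist mode: compounds alone added to overnight-plated D2 PathHunter cells for 90 min at 37 C, with 57 uM final dopamine (EC100) defining full response. Beta-arrestin recruitment detected by chemiluminescent reagent, read after 1 h at ambient temperature.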
D2 PAM-2: positive allosteric modulators of human D2 dopamine receptor; P14416; DiscoveRx D2 beta-arrestin cells, luminescence, 90 min; 100% = 57 uM dopamine signal; potentiation, % (no concentration beside the values); actives 0.23% (n = 360,000); AID 624464; in the data active = potentiation above about 50%; inconclusive = mostly about 30% to 49%
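PathHunter beta-arrestin assay in DiscoveRx D2 cells. Compounds were added with an EC20 of dopamine (50 nM final) for 90 min at 37 deg C. Luminescence was read 1 h after detection reagent, with 57 uM dopamine as the EC100 control.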
D2 antag: D2 dopamine receptor (human) antagonism; AID 485344; HEK293 TREx D2 cells, calcium flux, dopamine EC80; inhibition, % at 10 µM; P14416; actives 2% (n = 340,000); in the data active = inhibition above about 30%; inactive = below that, where a call was filed
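Compounds are added to dye-loaded, induced HEK293 T-REx cells coupled to calcium release via D2; after a 3 min kinetic read an EC80 dopamine stimulus is given and fluorescence is recorded for 3 more min.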
D2 ag-2: agonists of human D2 dopamine receptor; HEK293 T-REx D2 cells, calcium flux agonist mode; activation, % at 2 µM; actives 0.53% (n = 340,000); AID 485358;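 active = activation over 3 SD above normal in the single-dose calcium agonist read, cut at about 30% in these data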
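Agonism is scored from calcium flux in a force-coupled, inducible HEK293 cell line expressing D2, read kinetically for 180 s after compound addition against dopamine controls.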
Hits are given with their value; i = inactive; ? = inconclusive; nt = not tested or not shown; ! = not confirmed by another sample.

SMILES	D2 PAM-1	D2 ag-1	D2 PAM-2	D2 antag	D2 ag-2
O=C(NC(CO)C(O)c1ccc([N+](=O)[O-])cc1)C(Cl)Cl (stereo not given)	i	i	i	52	i
Clc1ccc(OCCCN2CCCCC2)c(Br)c1	i	i	i	38.0	i
CC1Oc2ccccc2N(CC(=O)NCc2ccccc2)C1=O (stereo not given)	i	i	i	i	i
COc1ccc(N(CC(=O)NCCc2ccc(C)cc2)S(=O)(=O)c2c(C)noc2C)cc1	i	i	i	i	i
COc1ccc(S(=O)(=O)N2CCC(C(=O)NCc3ccc(C)cc3)CC2)cc1	i	i	i	34	i
COc1cccc(NC(=O)CSC2=C(C#N)C(c3ccco3)C3=C(CCCC3=O)N2)c1 (stereo not given)	i	i	i	37	i
Cc1ccc(/C=C2\SC(=S)N(/N=C/c3cc([N+](=O)[O-])ccc3O)C2=O)o1	i	i	i	32	i
Cc1ccc(NC(=O)Cn2c(=O)n(CCCCC(=O)NCc3ccccc3Cl)c(=O)c3ccccc32)cc1C	i	nt	nt	nt	i
Cc1ccc2c(c1)N(C(=O)N1CCC(C(=O)NCCc3ccc(Cl)cc3)CC1)CC(C)O2 (stereo not given)	i	nt	nt	nt	i
CCCNC(=S)NC1CC2CCCC(C1)N2Cc1ccc(F)cc1 (stereo not given)	i	i	i	81	i
Cc1ccc(Oc2nc(-c3ccccc3)ncc2S(C)(=O)=O)cc1	i	i	i	i	i
Cc1cccc(N2CCN(CC(O)COc3ccccc3)CC2)c1 (stereo not given)	nt	i	i	nt	nt
CCc1ccccc1Nc1nn2c(=O)c3ccc(C(=O)NC4CCC(C)CC4)cc3nc2s1 (stereo not given)	i	nt	nt	nt	i
O=C(CN1CCN(c2ccc(O)cc2)CC1)Nc1ccc(S(=O)(=O)N2CCCC2)cc1	nt	49	i	nt	nt
O=[N+]([O-])c1ccc(N2CCCC2)cc1NC(c1ccccc1)c1ccccc1	i	i	i	30.0	i
CC(=O)N1c2ccc(S(=O)(=O)NCC3CCC(C(=O)Nc4cccc(C)c4C)CC3)cc2CC1C (stereo not given)	i	nt	nt	nt	i
CC(C)NC(=O)CCC(=O)N1Cc2ccccc2Oc2ncccc21	i	nt	nt	nt	nt
Brc1ccc(Oc2ncc(CN3CCN(c4ccccc4)CC3)s2)cc1	i	45	i	i	i
Cn1nc(C(=O)Nc2ccc(Br)cc2)cc1C(=O)Nc1ccc(Br)cc1	i	i	i	38.3	i
Cc1cc(C)cc(OCc2cc(=O)n3c(-c4ccccc4)csc3n2)c1	i	nt	nt	nt	i
CCOc1ccccc1C(=O)NC(C)c1ccc2c(c1)OCO2 (stereo not given)	i	i	i	40	i
CN1CCN(CC/C=C2/c3ccccc3Sc3ccc(S(=O)(=O)N(C)C)cc32)CC1	i	i	i	80	i
CC(C)CCNS(=O)(=O)c1ccc(N2CCCCS2(=O)=O)cc1	i	nt	nt	nt	nt
Cc1nc(/N=C(\N)NC(=O)c2ccccc2)nc2ccccc12	i	i	i	i	i
CCN1CCN(CCNC(=O)c2ccc3c(c2)N(Cc2cccc(Cl)c2)C(=O)c2ccccc2S3=O)CC1 (stereo not given)	i	i	i	40	i
SMILES	D2 PAM-1	D2 ag-1	D2 PAM-2	D2 antag	D2 ag-2
CCOC(=O)c1oc2ccc(S(=O)(=O)n3nc(-c4ccc(C)cc4)cc3N)cc2c1C	i	i	i	34.6	i
COc1ccc(NC(=O)C2=CC(c3ccc(C)cc3)=NS(=O)(=O)N2C)cc1OC	i	i	i	i	i
O=[N+]([O-])c1ccc(Cl)c(S(=O)(=O)Nc2ccc(-c3ccc(N4CCOCC4)nn3)cc2)c1	i	i	i	i	i
COc1ccccc1CN1C[C@@H]2C[C@@H](c3ccc(C)c(C)c3)N3CCC[C@@]23C1=O	i	i	i	34.9	i
CCN(CC)c1ccc2cc(-c3nc4ccccc4n3C)c(=O)oc2c1	i	i	i	40	72
CCOC(=O)/C(=C/c1ccc(N2CCC(c3ccccc3)=N2)cc1)C(C)=O	i	i	i	i	37
CCOC(=O)C1CCCN(CCCc2ccccc2)C1 (stereo not given)	i	i	i	70!	i
CCC(=O)Nc1cc(C(=O)NCC2CCCN2CC)c(OC)cc1N(C)C (stereo not given)	i	i	i	73	i
Cc1ccc(C)c(Cn2c(CO)nc3ccccc32)c1	i	i	i	i	i
O=S(=O)(Nc1cccc2ccccc12)c1cccs1	i	90.5	i	i	i
Cc1c2cnn(CC(=O)N3CCCCC3)c(=O)c2c(C)n1Cc1ccc(Cl)cc1	i	nt	nt	nt	i
COc1cccc(NC(=O)CSc2nc(=O)n(Cc3cccnc3)c3c2CCC3)c1	i	nt	nt	nt	i
CCOC(=O)C(C)(C)Sc1nc2c(cnn2-c2ccc(C)cc2)c(=O)[nH]1	i	i	i	47.8	i
CCOC(=O)C(Cc1cc(C(C)=O)ccc1OCC)C(=O)OCC	i	i	i	i	i
CCc1ccc(C(=O)NN(C(=O)c2ccc(CC)cc2)C(C)(C)C)cc1	i	i	i	i	i
C[C@H](NC(=O)OCc1ccccc1)c1nnc([C@H](Cc2ccccc2)NC(=O)OC(C)(C)C)o1	i	i	i	31	i
CCOC(=O)c1c(C)[nH]c(C)c1C(=O)COC(=O)c1ccc(S(=O)(=O)C(F)F)cc1	i	i	i	38.6	i
CCCCN(C)CCCNC(=O)c1cn(C)c2ccc(S(=O)(=O)N(C)C3CCCCC3)cc2c1=O	i	i	i	34	i
Cc1ccc(Oc2nc(-c3ccccc3)ncc2S(=O)(=O)c2ccc(C)cc2)cc1	i	i	i	40	i
CC1CCN(C(=O)Cn2cnc3c2c(=O)n(C)c(=O)n3C)c2ccccc2S1 (stereo not given)	i	i	i	45	i
N/C(=N\OS(=O)(=O)c1ccc2ccccc2c1)c1ccncc1	i	41	151	i	i
CC(=O)Nc1sc(N/N=C/c2ccccc2F)nc1-c1ccc(C)cc1	i	40.6	i	i	i
COc1cc(Cl)c(NC(=O)CN2C(=O)c3cccnc3Sc3ccccc32)c(OC)c1	i	nt	nt	nt	i
Cc1cc(C)c2ccc(N)nc2c1O	i	i	i	i	i
OCCN1CCN(c2ncnc3sc4c(c23)CCCC4)CC1	i	i	i	i	i
S=C(NC1CCCCC1)NC1CC2CCC(C1)N2Cc1ccccc1 (stereo not given)	i	i	i	76.9	i
Cc1cccc(OCC(=O)N(Cc2cccc(Cl)c2)Cc2ccco2)c1C	i	nt	nt	nt	nt
